Results: the supplement of paper PMC12669032

Tests used:
Assay in all cases: growth AUC relative to DMSO control (median of replicates) (fraction); higher = more growth (less inhibition), active = hit call of the paper
Details in all cases: 20 µM; 24 h;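 active = AUC reduced over 20% with Padj below 0.05 in at least 2 of 3 replicates; inactive = otherwise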
Akkermansia muciniphila = tested on: Akkermansia muciniphila
Procedure, shortened: (§1)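 Area under the growth curve was normalised to the plate median of solvent-only wells, except on the industrial chemical plate, where row and column medians were used. Curves came from gut bacterial monocultures grown anaerobically at 37 °C in mGAM with 20 µM compound (1% DMSO), starting at OD600 0.05 and read at OD600 every hour for 24 h. The minimum OD of each curve was set to 0, and values are medians of three biological replicates grown on separate days.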

Bacteroides caccae = tested on: Bacteroides caccae
Procedure, shortened: as §1

Bacteroides clarus = tested on: Bacteroides clarus
Procedure, shortened: as §1

Bacteroides dorei = tested on: Bacteroides dorei
Procedure, shortened: as §1

Bacteroides stercoris = tested on: Bacteroides stercoris
Procedure, shortened: as §1

[1] = tested on: Bacteroides thetaiotaomicron
Procedure, shortened: as §1

Bacteroides uniformis = tested on: Bacteroides uniformis
Procedure, shortened: as §1

[2] = tested on: Bifidobacterium longum subsp. longum
Procedure, shortened: as §1

Clostridium difficile = tested on: Clostridium difficile
Procedure, shortened: as §1

Collinsella aerofaciens = tested on: Collinsella aerofaciens
Procedure, shortened: as §1

Coprococcus comes = tested on: Coprococcus comes
Procedure, shortened: as §1

Escherichia coli ED1a = tested on: Escherichia coli ED1a
Procedure, shortened: as §1

Escherichia coli IAI1 = tested on: Escherichia coli IAI1
Procedure, shortened: as §1

Eubacterium rectale = tested on: Eubacterium rectale
Procedure, shortened: as §1

[3] = tested on: Fusobacterium nucleatum subsp. animalis
Procedure, shortened: as §1

Lactobacillus gasseri = tested on: Lactobacillus gasseri
Procedure, shortened: as §1

Lactobacillus paracasei = tested on: Lactobacillus paracasei
Procedure, shortened: as §1

Odoribacter splanchnicus = tested on: Odoribacter splanchnicus
Procedure, shortened: as §1

[4] = tested on: Parabacteroides distasonis
Procedure, shortened: as §1

Parabacteroides merdae = tested on: Parabacteroides merdae
Procedure, shortened: as §1

Measured: growth AUC

CC(C)OC(=O)c1cc(C(=O)OC(C)C)cc([N+](=O)[O-])c1
inactive: Akkermansia muciniphila 0.939 | Bacteroides caccae 0.977 | Bacteroides clarus 0.987 | Bacteroides dorei 0.974 | Bacteroides stercoris 0.933 | [1] 0.933 | Bacteroides uniformis 0.924 | [2] 0.932 | Clostridium difficile 0.992 | Collinsella aerofaciens 0.947 | Coprococcus comes 0.97 | Escherichia coli ED1a 0.998 | Escherichia coli IAI1 0.988 | Eubacterium rectale 0.972 | [3] 0.98 | Lactobacillus gasseri 0.968 | Lactobacillus paracasei 0.964 | Odoribacter splanchnicus 1.06 | [4] 0.963 | Parabacteroides merdae 0.921

COc1nc(OC)nc(C(=O)c2cccc(F)c2N(C)S(=O)(=O)C(F)F)n1
inactive: Akkermansia muciniphila 0.993 | Bacteroides caccae 1 | Bacteroides clarus 1 | Bacteroides dorei 1 | Bacteroides stercoris 1.07 | [1] 1.01 | Bacteroides uniformis 1.03 | [2] 1.03 | Clostridium difficile 1.04 | Collinsella aerofaciens 1.04 | Coprococcus comes 1.03 | Escherichia coli ED1a 0.999 | Escherichia coli IAI1 0.986 | Eubacterium rectale 1.18 | [3] 1.05 | Lactobacillus gasseri 1.02 | Lactobacillus paracasei 0.977 | Odoribacter splanchnicus 0.892 | [4] 1.03 | Parabacteroides merdae 0.927

Cc1cc(C2CC2)nc(Nc2ccc(O)cc2)n1
inactive: Akkermansia muciniphila 0.829 | Bacteroides caccae 0.999 | Bacteroides clarus 0.967 | Bacteroides dorei 0.994 | Bacteroides stercoris 0.968 | [1] 0.943 | Bacteroides uniformis 0.957 | [2] 1.04 | Clostridium difficile 0.982 | Collinsella aerofaciens 0.975 | Coprococcus comes 0.998 | Escherichia coli ED1a 0.989 | Escherichia coli IAI1 1.01 | Eubacterium rectale 0.903 | [3] 0.955 | Lactobacillus gasseri 1.19 | Lactobacillus paracasei 1.01 | Odoribacter splanchnicus 0.965 | [4] 1.03 | Parabacteroides merdae 0.982

CCOC(=O)NCCOc1ccc(Oc2ccccc2)cc1
inactive: Akkermansia muciniphila 0.87 | Bacteroides caccae 0.934 | Bacteroides clarus 0.928 | Bacteroides dorei 0.854 | Bacteroides stercoris 0.968 | [1] 0.891 | Bacteroides uniformis 0.958 | [2] 0.914 | Clostridium difficile 0.98 | Collinsella aerofaciens 0.984 | Coprococcus comes 0.954 | Escherichia coli ED1a 1 | Escherichia coli IAI1 0.976 | Eubacterium rectale 0.956 | [3] 0.943 | Lactobacillus gasseri 1.03 | Lactobacillus paracasei 0.949 | Odoribacter splanchnicus 0.931 | [4] 0.932 | Parabacteroides merdae 0.974

CCCCCC(C)OC(=O)COc1ccc(Cl)c2cccnc12 (stereo not given)
inactive: Akkermansia muciniphila 1.01 | Bacteroides caccae 0.887 | Bacteroides clarus 0.956 | Bacteroides dorei 0.945 | Bacteroides stercoris 1.03 | [1] 0.889 | Bacteroides uniformis 0.915 | [2] 0.953 | Clostridium difficile 0.934 | Collinsella aerofaciens 0.853 | Escherichia coli ED1a 0.933 | Escherichia coli IAI1 0.989 | [3] 1.01 | Lactobacillus gasseri 0.865 | Lactobacillus paracasei 0.925 | Odoribacter splanchnicus 1 | Parabacteroides merdae 0.943
active: Coprococcus comes 0.795 | Eubacterium rectale 0.177 | [4] 0.741

CCC(C)Nc1nc(N)nc(Cl)n1 (stereo not given)
inactive: Akkermansia muciniphila 1.09 | Bacteroides caccae 0.906 | Bacteroides clarus 0.995 | Bacteroides dorei 1.02 | Bacteroides stercoris 1.16 | [1] 1.01 | Bacteroides uniformis 0.949 | [2] 1.03 | Clostridium difficile 0.974 | Collinsella aerofaciens 1.01 | Coprococcus comes 0.981 | Escherichia coli ED1a 1 | Escherichia coli IAI1 1.01 | Eubacterium rectale 1.05 | [3] 1.03 | Lactobacillus gasseri 0.996 | Lactobacillus paracasei 1.02 | Odoribacter splanchnicus 0.976 | [4] 1.01 | Parabacteroides merdae 1.03

CC(C)c1nn(C(=O)NC(C)(C)C)c(=O)n1N
inactive: Akkermansia muciniphila 0.95 | Bacteroides caccae 1.04 | Bacteroides clarus 0.976 | Bacteroides dorei 1.02 | Bacteroides stercoris 1.08 | [1] 0.976 | Bacteroides uniformis 1 | [2] 0.999 | Clostridium difficile 1 | Collinsella aerofaciens 1.05 | Coprococcus comes 1.02 | Escherichia coli ED1a 1.02 | Escherichia coli IAI1 1.02 | Eubacterium rectale 0.971 | [3] 0.994 | Lactobacillus gasseri 1.07 | Lactobacillus paracasei 1.02 | Odoribacter splanchnicus 1 | [4] 1 | Parabacteroides merdae 1.02

NS(=O)(=O)[O-].[NH4+]
inactive: Akkermansia muciniphila 1.11 | Bacteroides caccae 1.01 | Bacteroides clarus 1.03 | Bacteroides dorei 1.02 | Bacteroides stercoris 1.05 | [1] 1.02 | Bacteroides uniformis 1.05 | [2] 1.06 | Clostridium difficile 1.05 | Collinsella aerofaciens 0.998 | Coprococcus comes 1.06 | Escherichia coli ED1a 1.03 | Escherichia coli IAI1 1.02 | Eubacterium rectale 1.09 | [3] 1.09 | Lactobacillus gasseri 0.996 | Lactobacillus paracasei 0.997 | Odoribacter splanchnicus 0.988 | [4] 1.02 | Parabacteroides merdae 1.06

CCC/C(=N\OCC(C)Oc1ccc(Cl)cc1)C1=C(O)CC(C2CCCSC2)CC1=O (stereo not given)
inactive: Akkermansia muciniphila 0.924 | Bacteroides caccae 0.949 | Bacteroides clarus 0.958 | Bacteroides dorei 1 | Bacteroides stercoris 0.843 | [1] 0.901 | Bacteroides uniformis 0.939 | [2] 0.91 | Clostridium difficile 1.02 | Collinsella aerofaciens 0.973 | Coprococcus comes 0.979 | Escherichia coli ED1a 0.98 | Escherichia coli IAI1 0.987 | Eubacterium rectale 0.906 | [3] 0.913 | Lactobacillus gasseri 1.02 | Lactobacillus paracasei 0.706 | Odoribacter splanchnicus 1.07 | [4] 0.885 | Parabacteroides merdae 0.938

O.O=C(Nc1ccc(Cl)c(Cl)c1)Nc1cc(Cl)ccc1Oc1ccc(Cl)cc1S(=O)(=O)[O-].[Na+]
active: Bacteroides clarus 0.22 | Bacteroides stercoris 0.0107 | [1] 0.329 | Bacteroides uniformis 0.00911 | Collinsella aerofaciens 0.619 | Lactobacillus gasseri 0.0949 | Odoribacter splanchnicus 0.0102 | [4] 0.494
inactive: Akkermansia muciniphila 1.16 | Bacteroides caccae 0.906 | Bacteroides dorei 0.908 | [2] 0.912 | Clostridium difficile 0.829 | Coprococcus comes 0.823 | Escherichia coli ED1a 1.06 | Escherichia coli IAI1 1.03 | Eubacterium rectale 0.886 | [3] 0.691 | Lactobacillus paracasei 0.906 | Parabacteroides merdae 0.861

O.O=C(Nc1ccc([N+](=O)[O-])cc1Cl)c1cc(Cl)ccc1O
active: Bacteroides caccae 0.0261 | Bacteroides clarus 0.00802 | Bacteroides dorei 0.0256 | Bacteroides stercoris 0.00906 | [1] 0.00758 | Bacteroides uniformis 0.0308 | [2] 0.0965 | Clostridium difficile 0.328 | Lactobacillus gasseri 0.15 | Lactobacillus paracasei 0.3 | Odoribacter splanchnicus 0.039 | [4] 0.0373 | Parabacteroides merdae 0.0254
inactive: Akkermansia muciniphila 0.828 | Collinsella aerofaciens 0.865 | Coprococcus comes 0.884 | Escherichia coli ED1a 1 | Escherichia coli IAI1 0.973 | Eubacterium rectale 0.952 | [3] 0.741

CC1(C)C(C(=O)OC(C#N)c2cccc(Oc3ccccc3)c2)C1C(Br)C(Br)(Br)Br (stereo not given)
inactive: Akkermansia muciniphila 0.951 | Bacteroides caccae 0.934 | Bacteroides clarus 1.04 | Bacteroides dorei 0.995 | Bacteroides stercoris 1.2 | [1] 1 | Bacteroides uniformis 0.943 | [2] 1.03 | Clostridium difficile 1.03 | Collinsella aerofaciens 0.939 | Coprococcus comes 0.99 | Escherichia coli ED1a 1.02 | Escherichia coli IAI1 1.01 | Eubacterium rectale 0.996 | [3] 1.05 | Lactobacillus gasseri 1.04 | Lactobacillus paracasei 1.12 | Odoribacter splanchnicus 1.06 | [4] 0.998 | Parabacteroides merdae 1

CCCCOC(=O)[C@@H](C)Oc1ccc(Oc2ccc(C(F)(F)F)cn2)cc1
inactive: Akkermansia muciniphila 0.865 | Bacteroides caccae 0.983 | Bacteroides clarus 0.932 | Bacteroides dorei 0.951 | Bacteroides stercoris 0.851 | [1] 0.948 | Bacteroides uniformis 0.918 | [2] 0.969 | Clostridium difficile 0.989 | Collinsella aerofaciens 0.963 | Coprococcus comes 0.961 | Escherichia coli ED1a 0.989 | Escherichia coli IAI1 0.997 | Eubacterium rectale 0.918 | [3] 0.789 | Lactobacillus gasseri 0.915 | Lactobacillus paracasei 0.993 | Odoribacter splanchnicus 0.977 | [4] 0.844 | Parabacteroides merdae 0.96
